Assay outcomes from PubChem.
The entries come from a sample that favours hits as a whole.
Pf Dd2 growth: qHTS Primary assay for Inhibitors of Plasmodium falciparum Dd2 growth in vitro; P. falciparum Dd2 growth, SYBR Green, 72 h; Potency, µM (doses to about 28.9 µM), for inactives: top-dose activity, negative = inhibition, actives largely listed as inhibitors; 120,000 tested, 4.3% active; active means well fitted inhibition curve with a large enough effect;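 further: plate controls were DMSO vehicle for no effect and reference drug for full effect; nearly all actives have a fitted effect of over 65% in size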
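Readout: SYBR Green fluorescence, 485 nm excitation, 535 nm emission, after ~16 h lysis at 37C. Before that, Dd2-infected red cells (2.5% hematocrit) grew 72 h with compound, 29 uM top final concentration.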
* marks the source's active call; other numbers are inactive results; [ ] = another dose, or the depositor's remark. Potency means the concentration at half of the fitted maximal effect.

`Cc1ccc2nc3n(c2c1)[C@@H](CNCc1ccc(C(=O)O)cc1)COC3` gave Pf Dd2 growth 1.8%[44.1 µM].
COc1ccccc1CCC(=O)N[C@@H]1CN(c2ncccn2)C[C@H]1CN(C)C was read as Pf Dd2 growth -17.6%.
For Cc1cnccc1CNC(=O)CC(c1cccc(O)c1)c1cccc(Cl)c1 (stereo not given) the results were Pf Dd2 growth -15.8%.
For CCOc1ccccc1CN1CCC2(CCN(C(C)=O)CC2)Oc2ccccc21 the results were Pf Dd2 growth -27.4%.
COc1cccc(C(=O)Nc2c(C(=O)Nc3ccc(F)cc3)oc3ccccc23)c1OC was read as Pf Dd2 growth -21.5%.
Cc1noc([C@@H]2CN(C(=O)CCc3nc4ccccc4[nH]3)C[C@H]2C(N)=O)n1 was read as Pf Dd2 growth 14.0%.
`Cc1cc2nc3n(c(=O)c2n1CC(=O)Nc1cccc(C(C)C)c1)CCCCC3` gave Pf Dd2 growth 9.3%.
For CCOc1ccccc1C1C(C(=O)Nc2ccccc2OC)=C(C)Nc2nc3ccccc3n21 (stereo not given) the results were Pf Dd2 growth -19.3%.
Screening Cc1ccc(-c2ccc(O)cn2)c2cccnc12 returned Pf Dd2 growth 17.5%.
For COc1ccc(CN2CCC3(C2)C(=O)N(Cc2ccccc2)c2ccccc23)cc1 (stereo not given) the results were Pf Dd2 growth inactive.
Screening COC(=O)c1ccc(Cn2c(SCC(=O)NCc3ccccc3)nc3ccccc32)cc1 returned Pf Dd2 growth 27.0%.
Screening Cc1cc(C)c(CNC(=O)c2nc(-c3ccccc3C#N)cc3c2ccn3C(C)C)c(=O)[nH]1 returned Pf Dd2 growth inactive.
`O=C(NC[C@H]1O[C@@H](CO)[C@@H](O)[C@H]1N1CCCCC1)c1ccccc1` gave Pf Dd2 growth -23.4%[44.1 µM].
`O=C1c2cc(N3CCOCC3)nc(-c3cccc(CO)c3)c2CN1Cc1ccccc1` gave Pf Dd2 growth inactive.
CC1(O)CCCN(c2ccc(-c3nc(CCCc4ccccc4)no3)cn2)C1 (stereo not given) was read as Pf Dd2 growth -1.3%.
Screening Cc1cccc(C(=O)N2C(C(=O)NCc3ccccc3)COC23CCC(C)CC3)c1 (stereo not given) returned Pf Dd2 growth inactive.
CCOc1ccc(S(=O)(=O)Nc2nc3ccccc3nc2Nc2ccc(OC)cc2)cc1 was read as Pf Dd2 growth -5.0%.
CCN(Cc1ccccc1)Cc1c(O)ccc2oc(C)c(C(=O)Nc3ccccc3C)c12 was read as Pf Dd2 growth 1.12µM*.
COc1ccc(OCCn2c(NC(=O)c3ccc(OC)cc3)nc3ccccc32)cc1 was read as Pf Dd2 growth 56.7%.
CC(=O)N1CCc2c(sc3c2c(=O)n(-c2ccccc2C)c(=O)n3CC(=O)c2ccccc2)C1 was read as Pf Dd2 growth -3.7%.
`COc1cccc(C(=O)N2CCCC3(C2)Nc2cccnc2NC3=NCc2ccccc2)c1` (stereo not given) gave Pf Dd2 growth 4.6%[5.79 µM].
For CCC(=O)N1CCc2cc(Br)cc(S(=O)(=O)CCC(=O)Nc3cccc(C)c3C)c21 the results were Pf Dd2 growth -1.8%.
`CC(C)(C)C(=O)N1CC[C@@H](CC(=O)O)[C@@H](CCN2CCC(n3c(=O)[nH]c4ccccc43)CC2)C1` gave Pf Dd2 growth -5.1%.
CCc1noc(-c2cn(C3CCN(C(=O)c4cccs4)C3)nn2)n1 (stereo not given) was read as Pf Dd2 growth inactive.
For O=C(NC1CCCC1)N1CCc2nnc(C3CC3)n2CC1 the results were Pf Dd2 growth 5.9%.
`CC(C)Oc1cc(N(C)CC2CC(=O)N(C(C)(C)C)C2)nc(N)n1` (stereo not given) gave Pf Dd2 growth -2.5%.
`CC(C)c1ccc(C2N=C(N)Nc3nc4ccccc4n32)cc1` (stereo not given) gave Pf Dd2 growth 3.16µM*.
Screening Cc1cc2nc(CO[C@H]3CN(Cc4nccn4C)C[C@H]3F)[nH]c2cc1C returned Pf Dd2 growth -6.0%[44.1 µM].
CC(=O)N1CCC2(CC1)C(=NC1CCCCC1)NC(=O)N2c1cccnc1 was read as Pf Dd2 growth 37.4%.
For COc1ccc(C(=O)NCC2CCOC2)cc1OC1CCN(C(C)C)CC1 (stereo not given) the results were Pf Dd2 growth -14.5%.
For NCCCC(=O)N1CCCC2(Cc3ccccc3CN2C(=O)Cc2cccc(Cl)c2)C1 (stereo not given) the results were Pf Dd2 growth -25.6%.
COc1ccc(NC(=O)Cn2cc(S(=O)(=O)N3CCN(c4ccccc4F)CC3)c3ccccc3c2=O)cc1Cl was read as Pf Dd2 growth 12.6µM*.
CCC(=O)N1Cc2ccccc2CC2(CCCCN2Cc2ccccn2)C1 (stereo not given) was read as Pf Dd2 growth -19.4%.
CCOc1ccc(NC(=O)CCn2ccn3nc4c(c3c2=O)CCCC4)cc1 was read as Pf Dd2 growth -7.0%.
Cc1ccc(CN2CC[C@@H]3[C@H]2C(=O)NC[C@H](CCC(=O)Nc2ccccc2)N3C)cc1 was read as Pf Dd2 growth 11.2µM*.
For CCC(C)OC(=O)/C(C#N)=C\c1ccc(-c2ccccc2Cl)o1 (stereo not given) the results were Pf Dd2 growth 79.2%.
For Cc1ccc2oc(C(=O)N3CCC(c4nc5ccccc5s4)CC3)c(C)c2c1 the results were Pf Dd2 growth 31.1%.
Screening O=C(C1CCCC1)N1CC2(CCCN2C2COC2)Cc2ccccc21 (stereo not given) returned Pf Dd2 growth 8.91µM*.
Screening CCCNC(=O)N(C1CCOCC1)C1CCN(C(=O)c2ccc(C)s2)CC1 returned Pf Dd2 growth 9.2%.
Screening Cc1ccccc1NC(=O)C1=NO[C@@H]2CN(CCc3ccccc3)C[C@H]12 returned Pf Dd2 growth -14.6%[44.1 µM].
Cc1ccc(-c2nnc(C3CN(C(=O)c4ccc(C)nc4)CC34CCOCC4)o2)cc1 (stereo not given) was read as Pf Dd2 growth -5.3%.
Screening CC(C)CNC(=O)C1COC2(CCN(C(=O)c3ccc(F)cc3)CC2)N1C(=O)c1ccccc1 (stereo not given) returned Pf Dd2 growth -23.0%.
Screening CCCCS(=O)(=O)c1oc(-c2ccc(F)cc2)nc1S(=O)(=O)c1ccccc1 returned Pf Dd2 growth -23.7%.
`Cn1nc(C(=O)N2CCN(c3ccc(Cl)cc3)CC2)c2c1-c1ccccc1SC2` gave Pf Dd2 growth 9.4%.
Cc1ccc(CNC(=O)CSc2nc3n[nH]c(C)c3c(=N)n2-c2cccc(C)c2)cc1 was read as Pf Dd2 growth -13.1%.
`COc1ccc(-n2ncc(C(=O)N3CCN(c4cc(C)ccc4C)CC3)c2C2CCN(C(=O)OC(C)(C)C)CC2)cc1` gave Pf Dd2 growth 24.8%.
Screening CC[C@@H]1[C@@H](NC(=O)CC2Cc3ccccc3C2)[C@@H]2CCO[C@H]12 returned Pf Dd2 growth -3.2%.
For CC(=O)Nc1ccc(CN2CCOC[C@H]2c2ncc(-c3ccc(F)cc3F)[nH]2)cc1 the results were Pf Dd2 growth inactive.
COC[C@H]1CCCN1[C@@H]1[C@H](O)[C@H](CO)O[C@@H]1CN(Cc1cccc(Cl)c1)Cc1cccc(Cl)c1 was read as Pf Dd2 growth 0.708µM*.
For Cc1cccc(CN2CCC(N3CCCC(C(=O)NC4CC4)C3)CC2)c1 (stereo not given) the results were Pf Dd2 growth -22.6%.
COC1CCN(CC2CCCCCN2)CC1 (stereo not given) was read as Pf Dd2 growth inactive.
COc1cc2c(cc1OC)C(CNC(=O)c1ccco1)N(C(=O)Nc1cccc(F)c1)CC2 (stereo not given) was read as Pf Dd2 growth inactive.
Screening CC(=O)N1CCC(C(=O)N2CCC3(CC2)NC(=O)N(c2ccc(F)cc2)N3)CC1 returned Pf Dd2 growth 13.2%.
O=C1Nc2ccccc2CC12CCCN2C1CCCCC1 (stereo not given) was read as Pf Dd2 growth 10µM*.
For O=C(CC1C(=O)NCCN1CC(c1ccccc1)c1ccccc1)NCc1ccoc1 (stereo not given) the results were Pf Dd2 growth inactive.
